Assay results: PubChem BioAssay AID463173 (ICCB-Longwood Screening Facility, Harvard Medical School, 2010)
Among all 52,000 compounds or so, about 4,300 (8.3%) were called active. Rule as the data show it: active = survival mostly below about 52% (no sharp cut-off); inactive = mostly above about 56%. This excerpt belongs to a sample that is enriched for actives.

Each molecule was assayed on DeltatarO mutant (assay: S. aureus survival, RN4220 and DeltatarO strains – OD600, teichoic acid synthesis inhibitors, primary screen (AID 463173)). Conditions: S. aureus RN4220 wild type/DeltatarO growth, OD600, 18 h, stronger effect = lower value, screened at 18.75 µg/mL (by protocol).

Row | Structure (SMILES) | survival
1 | Cc1oc2ncn(C)c(=O)c2c1C(=O)Nc1ccc(F)cc1 | 72% (inactive)
2 | O=C(O)CSc1c[nH]c2ccccc12 | 84% (inactive)
3 | Cc1cn2c(=O)cc(COC(=O)COc3ccccc3C)nc2s1 | 76% (inactive)
4 | CCCNc1c2c(nc3ccccc13)CC(C)(C)CC2=O | 66% (inactive)
5 | CCOC(=O)C1CCN(C(=O)c2ccc(C)c(NC(=O)c3nsc4ccccc34)c2)CC1 | 88% (inactive)
6 | Cc1ccc(CNc2nc3ccccc3c3nc(-c4cccc(C)c4)nn23)cc1 | 18% (active)
7 | Cc1ccc(NC(=O)CCCn2c(=O)c3cccn3c3ccccc32)cc1C | 61% (inactive)
8 | CCCN(C(=O)Cn1ncc2c([nH]c3ccccc32)c1=O)c1ccc(F)cc1 | 101% (inactive)
9 | CCc1ccc(NC(=O)Cn2c(=O)n(CCC(=O)NCc3ccc4c(c3)OCO4)c(=O)c3ccccc32)cc1 | 91% (inactive)
10 | CCC1CCCCN1CC(=O)N1CCCc2c1c(=O)oc1ccc(OCc3ccccc3)cc21 (stereo not given) | 18% (active)
11 | CCc1ccc(S(=O)(=O)c2cn(CC)c3cc(N4CCCCC4)c(F)cc3c2=O)cc1 | 83% (inactive)
12 | O=C(c1ccc2c(c1)N(Cc1cccc(Cl)c1)C(=O)c1ccccc1S2(=O)=O)N1CCCC1 | 115% (inactive)
13 | COc1ccc(CCNC(=O)CSC2=Nc3ccccc3C3=NC(CCC(=O)NCc4ccccc4)C(=O)N23)cc1OC (stereo not given) | 107% (inactive)
14 | Cc1occc1-c1nnc(SCC(=O)NCc2ccc3c(c2)OCO3)n1CC(C)C | 88% (inactive)
15 | COc1ccccc1OCC(=O)N(Cc1ccco1)Cc1ccccc1F | 64% (inactive)
16 | COc1ccc(N(CC(=O)N2CCN(c3ccc(F)cc3)CC2)S(=O)(=O)c2c(C)n[nH]c2C)cc1 | 70% (inactive)
17 | Cc1cc(C)nc(Nc2nc3ccccc3c(=O)[nH]2)n1 | 74% (active)
18 | O=C(Nc1cccnc1)c1ccccc1Oc1ccccc1 | 65% (active)
19 | CC(C)(C)C(=O)NCCc1nc2ccccc2n1CCCCOc1ccccc1 | 41% (active)
20 | CCN(CC)c1ccc(NC(=O)c2ccccc2F)cc1 | 63% (active)
21 | COc1cccc(CNC(=O)CCc2c(C)nn(-c3ccc(N4CCOCC4)nn3)c2C)c1 | 100% (inactive)
22 | O=C(NC1CCCC1)c1ccc2c(=O)n(Cc3ccccc3)c(SCc3ccccc3F)nc2c1 | 0% (active)

Row | Structure (SMILES) | survival
23 | CCOc1cc(C2c3c(oc4ccccc4c3=O)C(=O)N2Cc2ccc3c(c2)OCO3)ccc1O (stereo not given) | 81% (inactive)
24 | CC(C)OC(=O)c1c(NC(=O)C2c3ccccc3Oc3ccccc32)sc2c1CCCC2 | 93% (inactive)
25 | CCCCNC(=O)[C@@H](c1ccccc1)N1Cc2ccccc2C1=O | 54% (inactive)
26 | COCCN(CCOC)c1ncnc2c1c(-c1ccccc1)cn2-c1ccc(C)c(Cl)c1 | 67% (inactive)
27 | CC(C)(C)OC(=O)N1CCC(c2c(C(=O)Nc3ccc4c(c3)OCCO4)cnn2-c2ccc(Cl)cc2)CC1 | 87% (inactive)
28 | CCc1cc(=O)[nH]c(SCc2nc(-c3ccc(C(F)(F)F)cc3)no2)n1 | 32% (active)
29 | O=C1OC(Nc2ccc3ncccc3c2)c2ccccc21 (stereo not given) | 30% (active)
30 | CCN(CCCNC(=O)CSc1cc(=O)n(CC)c2ccccc12)c1ccccc1 | 53% (inactive)
31 | CCNC(=O)C1CCN(S(=O)(=O)c2ccc3c(c2)CCCN3C(C)=O)CC1 | 99% (inactive)
32 | CCC1CN(C(=O)Nc2cccc3c2CCCC3)c2cc(Cl)ccc2O1 (stereo not given) | 44% (active)
33 | Cc1ccc(S(=O)(=O)c2cn(CC(=O)Nc3ccc(C)c(Cl)c3)c3ccc(C)cc3c2=O)cc1 | 96% (inactive)
34 | COc1ccc(/C=C(\NC(=O)c2ccccc2)C(N)=O)cc1 | 79% (inactive)
35 | Cc1ccc(NS(=O)(=O)c2ccc3c(c2)CCCN3C(=O)C2CCC2)cc1Cl | 107% (inactive)
36 | CC(Oc1ccccc1F)C(=O)NCC1(N2CCOCC2)CCCCC1 (stereo not given) | 61% (inactive)
37 | Cc1cccc(C)c1NC(=O)C(NS(=O)(=O)c1cccs1)c1ccccc1 (stereo not given) | 56% (inactive)
38 | Cn1c(CNc2ccc(Cl)cc2)nnc1SCc1ccc(Cl)cc1 | 68% (inactive)
39 | COc1ccc(CCNC(=O)c2c[nH]n3c(=O)c(Cc4ccccc4Cl)c(C)nc23)cc1OC | 32% (active)
40 | CCCCNc1nc2c(-c3cccc(C)c3)nnn2c2ccccc12 | 98% (inactive)
41 | COc1cc(C(CC(=O)NCc2ccccc2)N2Cc3ccccc3C2=O)cc(OC)c1OC (stereo not given) | 135% (inactive)
42 | COc1cc(OC)c(NC(=O)CCn2cccn2)cc1Cl | 79% (inactive)
43 | CCCCOc1ccc(C(=O)NCCc2sc(-c3ccc(OC)c(OC)c3)nc2C)cc1 | 72% (inactive)
44 | COc1ccc(Oc2nc3c(c(=O)n(C)c(=O)n3C)n2Cc2ccccc2Cl)cc1 | 54% (inactive)

Row | Structure (SMILES) | survival
45 | O=C(COc1ccccc1Cl)Nc1ccc(-c2nc3ccccc3s2)cc1 | 52% (inactive)
46 | CC(=O)c1cccc(-n2c(=O)c3c4c(sc3n(CC(=O)Nc3ccccc3F)c2=O)CN(C(C)=O)CC4)c1 | 123% (inactive)
47 | CN(c1ccc(Cl)cc1)S(=O)(=O)c1nnc(NC(=O)C2CCCCC2)s1 | 106% (inactive)
48 | Fc1ccc(Nc2ncnc3c2nc2n3CCCC2)cc1 | 74% (inactive)
49 | COc1cc(OC)cc(-c2nc3nc(C)c(CCC(=O)Nc4ccc(Cl)cc4)c(C)n3n2)c1 | 65% (inactive)
50 | O=S(=O)(c1cccc(Cl)c1)n1c(/C=C/c2ccccc2Cl)nc2ccccc21 | 68% (inactive)
51 | COc1ccc(Cc2nc3c4cnn(-c5ccccc5F)c4ncn3n2)cc1 | 81% (inactive)
52 | CCN(c1cccc(C)c1)S(=O)(=O)c1c(C)nc2sc(C)cn2c1=O | 73% (inactive)
53 | CCc1ccc(C(=O)c2cn(CC(=O)Nc3cc(OC)cc(OC)c3)c3ccc(CC)cc3c2=O)cc1 | 84% (inactive)
54 | CCc1ccccc1NC(=O)CSc1nnc(COc2ccccc2Cl)o1 | 66% (inactive)
55 | O=S(=O)(c1ccccc1)c1nnn2c1nc(N1CCN(c3ccccc3)CC1)c1cc(Cl)ccc12 | 91% (inactive)
56 | Cc1ccsc1CN(Cc1ccco1)c1cnc(S(C)(=O)=O)nc1C(=O)Nc1ccc(Cl)cc1 | 40% (active)
57 | CNC(=O)c1cc(-c2ccc(OC)cc2)nc2ccccc12 | 77% (inactive)
58 | O=C1CC(c2nnc(Cc3ccc(F)cc3Cl)o2)CN1c1ccccc1 (stereo not given) | 133% (inactive)
59 | Cc1ccc(-c2nnn3c2nc(NCCc2ccc(Cl)cc2)c2ccccc23)cc1 | 82% (inactive)
60 | Cc1cc(C)c(NC(=O)Cc2csc(C)n2)c(Cl)c1 | 48% (inactive)
61 | COc1cc(NS(=O)(=O)c2ccc(NC(=O)c3ccc(C(C)=O)cc3)cc2)nc(OC)n1 | 87% (inactive)
62 | C[N+](C)(C)CC(O)COc1ccccc1 (stereo not given) | 82% (inactive)
63 | Cc1ccc(CCNC(=O)c2cn(C)c3ccc(S(=O)(=O)N4CCC(C)CC4)cc3c2=O)cc1 | 72% (inactive)
64 | CN1CCN(C(=O)c2cnn(-c3cccc(Cl)c3)c2C2CCN(C(=O)OC(C)(C)C)CC2)CC1 | 95% (inactive)
65 | Cc1ccc2nc(Nc3cccc(Cl)c3C)c(-n3nc(C)cc3C)nc2c1 | 123% (inactive)
66 | Cc1nc(-c2ccc(S(=O)(=O)N3CCN(c4cccc(Cl)c4)CC3)cc2)co1 | 91% (inactive)

Row | Structure (SMILES) | survival
67 | COC(=O)c1c(-c2ccc(Cl)cc2)noc1N1CCN(c2cccc(C)c2C)CC1 | 79% (inactive)
68 | Cc1ccc2c(=O)cc(C(=O)Nc3nnc(C)s3)oc2c1 | 76% (inactive)
69 | CCOC(=O)C1CCN(C(=O)Cn2ncc3c([nH]c4ccccc43)c2=O)CC1 | 25% (active)
70 | Cc1nn2c(-c3ccco3)ccnc2c1-c1ccc(F)cc1 | 90% (inactive)
71 | CCc1ccc(CNC(=O)CSc2c3c(nc4ccc(Cl)cc24)CCCC3)cc1 | 63% (inactive)
72 | O=C(NCc1nc2ccccc2n1Cc1ccccc1Cl)c1ccccc1 | 97% (inactive)
73 | Cc1ccc(CN(CC(=O)NC2CCCC2)C(=O)CSc2nnc(COc3ccccc3)o2)cc1 | 80% (inactive)
74 | COc1cc(Cl)c(C)cc1NC(=O)Cn1ncc2c1-c1cc(C)ccc1OC2 | 58% (inactive)
75 | OC1CN=C2C=CC=CN2C1 (stereo not given) | 89% (inactive)
76 | Cc1cc(=O)n(Cc2c(F)cccc2Cl)c2c1c(C)nn2-c1cccc(F)c1 | 77% (inactive)
77 | Cc1ccccc1-c1noc(-c2ccc(N3CCCC3)c([N+](=O)[O-])c2)n1 | 65% (inactive)
78 | COC(=O)CN1C(=O)C(C)(C)c2cc(S(=O)(=O)Nc3ccc(C(C)C)cc3)ccc21 | 79% (inactive)
79 | CC(C)NC(=O)CSc1nc2ccccc2nc1N1CCCCC1 | -26% (active)
80 | O=C(NCc1ccccc1)c1ccccc1C(=O)c1ncc[nH]1 | 91% (inactive)
81 | Cc1nn(CCC(=O)NCc2cccc(Br)c2)c(=O)c2nn(-c3ccccc3)c(C)c12 | 92% (inactive)
82 | Cc1cccc(NC(=O)Cn2c(C(F)(F)F)nc3ccccc32)c1C | 31% (active)
83 | Cc1ccc(Cl)cc1-n1ncc2c(Nc3cccc(C)c3C)ncnc21 | 82% (inactive)
84 | COc1ccc(-c2nn(-c3cccc(F)c3)c3c2cnc2cc(OC)c(OC)cc23)cc1 | 67% (inactive)
85 | CCn1c(N2CCN(C(=O)Nc3ccc(Cl)c(C(F)(F)F)c3)CC2)nc2ccccc21 | 0% (active)
